This passage reports AC50 and outcome results from PubChem BioAssay (EPA / NIEHS).

The source made the active and inactive calls. Rule for the calls: active = hit-call score of the fitted dose curve at least 0.9, where 1 is the maximum; inactive = score below 0.9.

What is called AC50 is the concentration giving half of the maximal activity seen.

Read-out in one assay: catalase (CAT), CAT (gene 847)
Nature of the assay: LTEA_HepaRG_CAT: Life Technologies and Expression Analysis (LTEA) Assay for catalase (CAT) using HepaRG (AID 2283452).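 For AC50: TaqMan qRT-PCR signal normalized to ACTB GAPDH and POLR2A housekeeping genes.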 The conditions noted are these: mRNA level, 48 h; actives raise or lower the signal. An outline of the steps:
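Expression of CAT was quantified by TaqMan qRT-PCR with ACTB/GAPDH/POLR2A normalization after 48 h chemical exposure of HepaRG. Eight-point half-log series, top 100 uM, in 0.5% DMSO; gain or loss fitted against vehicle.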
With `Nc1nc(Cl)nc2c1ncn2[C@H]1C[C@H](O)[C@@H](CO)O1`, the AC50 was 0.887 µM (active).
Turning to `CCCCCCCCCC[N+](C)(C)[O-]`, the compound was called inactive.
Regarding `Oc1ccc(O)cc1`, the compound was classed as inactive.
Same read-out and setting: in the case of `O=C(O)CN(CC(=O)O)CC(=O)O` it was “inactive”; in that of `O=C1c2c(O)cccc2Cc2cccc(O)c21`, “inactive”.
For `O=C1OC(c2ccc(O)cc2)(c2ccc(O)cc2)c2ccccc21`, the half-maximal activity concentration (AC50) is 69.2 µM (active).
In the case of `C#CC(O)C(CC)CCCC` (stereo not given), the outcome was inactive.
Still for that read-out and setting: in the case of `O=C(O)c1[nH]n(-c2ccc(S(=O)(=O)O)cc2)c(=O)c1N=Nc1ccc(S(=O)(=O)O)cc1` it was “inactive”; in that of `CS(=O)(=O)c1ccc([C@@H](C[C@H]2CCC(=O)C2)C(=O)Nc2cnccn2)cc1Cl`, “inactive”.
In the case of `CCN(CC)CCOc1ccc(C(=C(Cl)c2ccccc2)c2ccccc2)cc1`, the AC50 is 42 µM (active).
With `Oc1ccccc1O`, the call was inactive.
`CC(=O)O`: the result was inactive.
The same measure, in the same setting: in the case of `O=C(Oc1ccccc1)c1cccc(C(=O)Oc2ccccc2)c1` it was “inactive”.
In the case of `O=C(O)CC(O)(CC(=O)O)C(=O)O`, the compound was classed as inactive.
Take `Cc1c(C)c2c(c(C)c1O)CCC(C)(COc1ccc(CC3SC(=O)NC3=O)cc1)O2` (stereo not given): the AC50 was 50 µM (active).
For `CC(=O)[C@@]1(O)CC[C@H]2[C@@H]3CCC4=CC(=O)CC[C@]4(C)[C@H]3CC[C@@]21C`, the call was inactive.
With `CC(C)(O)c1ccc(CNC(=O)c2cccnc2Oc2ccc(F)cc2)cc1`, the compound was called inactive.
On the same count and under the same terms, in the case of `S=c1[nH]c2ccccc2s1` it was “inactive”.
Consider `OCC(O)CO`, for which the result was inactive.
On the same count and under the same terms, in the case of `CCC(C)N(C)C(=O)c1cc2ccccc2c(-c2ccccc2Cl)n1` (stereo not given) it was “inactive”; in that of `c1ccc2occc2c1`, “inactive”.

Read-out in another assay: flavin-containing dimethylaniline monooxygenases 3 (FMO3), FMO3 (gene 2328)
Briefly: LTEA_HepaRG_FMO3: Life Technologies and Expression Analysis (LTEA) Assay for flavin-containing dimethylaniline monooxygenases 3 (FMO3) using HepaRG (AID 2283453).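 For AC50: differentiated human HepaRG liver cells in serum-free induction medium.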 The conditions noted are these: mRNA level, 48 h; actives raise or lower the signal. An outline of the steps: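 Differentiated HepaRG cells in serum-free induction medium, exposed 48 h in duplicate to 8 half-log concentrations up to 100 uM in 0.5% DMSO. FMO3 mRNA by qRT-PCR, normalized to ACTB, GAPDH, POLR2A; bidirectional fit vs DMSO.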
`Nc1nc(Cl)nc2c1ncn2[C@H]1C[C@H](O)[C@@H](CO)O1`: the AC50 is 2.05 µM (active).
On to `CCCCCCCCCC[N+](C)(C)[O-]`, for which the result was inactive.
The same measure, in the same setting: in the case of `Oc1ccc(O)cc1` it was “inactive”; in that of `O=C(O)CN(CC(=O)O)CC(=O)O`, “inactive”.
As for `O=C1c2c(O)cccc2Cc2cccc(O)c21`, the result was inactive.
`O=C1OC(c2ccc(O)cc2)(c2ccc(O)cc2)c2ccccc21`: the AC50 was 93.8 µM (active).
`CC(COCC(C)OC(=O)c1ccccc1)OC(=O)c1ccccc1` (stereo not given): the compound was classed as inactive.
Still for that read-out and setting: in the case of `C#CC(O)C(CC)CCCC` (stereo not given) it was “inactive”; in that of `O=C(O)c1[nH]n(-c2ccc(S(=O)(=O)O)cc2)c(=O)c1N=Nc1ccc(S(=O)(=O)O)cc1`, “inactive”.
Same read-out and setting: in the case of `CS(=O)(=O)c1ccc([C@@H](C[C@H]2CCC(=O)C2)C(=O)Nc2cnccn2)cc1Cl` it was “inactive”.
Regarding `CC1=C(C)S(=O)(=O)CCS1(=O)=O`, the AC50 was 90.9 µM (active).
With `CCN(CC)CCOc1ccc(C(=C(Cl)c2ccccc2)c2ccccc2)cc1`, the AC50 was 22 µM (active).
Regarding `Oc1ccccc1O`, the call was inactive.
Same read-out and setting: in the case of `O=C1NC(=O)C(c2ccccc2)(c2ccccc2)N1` it was “inactive”.
For `CN(C)C(=O)NC1(c2ccccc2)CCN(CCC[C@]2(c3ccc(Cl)c(Cl)c3)CCCN(C(=O)c3ccccc3)C2)CC1`, the AC50 is 18.8 µM (active).
As for `CC(=O)O`, the compound was called inactive.
Same read-out and setting: in the case of `O=C(Oc1ccccc1)c1cccc(C(=O)Oc2ccccc2)c1` it was “inactive”.
On the same count and under the same terms, in the case of `O=C(O)CC(O)(CC(=O)O)C(=O)O` it was “inactive”.
On to `Cc1c(C)c2c(c(C)c1O)CCC(C)(COc1ccc(CC3SC(=O)NC3=O)cc1)O2` (stereo not given), for which the AC50 is 93 µM (active).
For `CC(=O)[C@@]1(O)CC[C@H]2[C@@H]3CCC4=CC(=O)CC[C@]4(C)[C@H]3CC[C@@]21C`, the compound was classed as inactive.
On the same count and under the same terms, in the case of `CCCCc1nc2cccnc2n1Cc1ccc(-c2ccccc2-c2nnn[nH]2)cc1` it was “inactive”.
Same read-out and setting: in the case of `CC(C)(O)c1ccc(CNC(=O)c2cccnc2Oc2ccc(F)cc2)cc1` it was “inactive”.
Still for that read-out and setting: in the case of `Cc1cc(Cc2ccc(N)c(C)c2)ccc1N` it was “inactive”.
`COc1ccc(C(=O)Nc2nc3ccccc3c(NCc3ccccc3)c2C#N)cc1`: the AC50 was 16.2 µM (active).
On to `S=c1[nH]c2ccccc2s1`, for which the call was inactive.
`CC(=O)O[C@]1(C(C)=O)CC[C@H]2[C@@H]3C=C(Cl)C4=CC(=O)[C@@H]5C[C@@H]5[C@]4(C)[C@H]3CC[C@@]21C`: the AC50 was 36.1 µM (active).
For the compound `OCC(O)CO`, the call was inactive.
Same read-out and setting: in the case of `CCC(C)N(C)C(=O)c1cc2ccccc2c(-c2ccccc2Cl)n1` (stereo not given) it was “inactive”; in that of `c1ccc2occc2c1`, “inactive”.

Read-out in the next assay: Cytochrome P450 (CYP1A1), CYP1A1 (gene 1543)
Briefly: LTEA_HepaRG_CYP1A1: Life Technologies and Expression Analysis (LTEA) Assay for Cytochrome P450 (CYP1A1) using HepaRG (AID 2283454). To be noted: mRNA level, 48 h; actives raise or lower the signal. An outline of the steps:
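Induction of CYP1A1 mRNA in a human hepatic cell line was measured 48 h after dosing, with 1 mM phenobarbital as induction positive control and 0.5% DMSO vehicle as baseline for bidirectional curve fitting.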
For the compound `Nc1nc(Cl)nc2c1ncn2[C@H]1C[C@H](O)[C@@H](CO)O1`, the AC50 is 0.749 µM (active).
On the same count and under the same terms, in the case of `CCCCCCCCCC[N+](C)(C)[O-]` it was 50 µM (active); in that of `O=C(O)CN(CC(=O)O)CC(=O)O`, 79.4 µM (active).
The same measure, in the same setting: in the case of `O=C1c2c(O)cccc2Cc2cccc(O)c21` it was 22.1 µM (active); in that of `O=C1OC(c2ccc(O)cc2)(c2ccc(O)cc2)c2ccccc21`, 50 µM (active); in that of `C#CC(O)C(CC)CCCC` (stereo not given), 73.1 µM (active).
Same read-out and setting: in the case of `CC1=C(C)S(=O)(=O)CCS1(=O)=O` it was 50 µM (active).
As to `CCN(CC)CCOc1ccc(C(=C(Cl)c2ccccc2)c2ccccc2)cc1`, the call was inactive.
With `CN(C)C(=O)NC1(c2ccccc2)CCN(CCC[C@]2(c3ccc(Cl)c(Cl)c3)CCCN(C(=O)c3ccccc3)C2)CC1`, the compound was called inactive.
As to `O=C(Oc1ccccc1)c1cccc(C(=O)Oc2ccccc2)c1`, the AC50 is 67.7 µM (active).
Still for that read-out and setting: in the case of `O=C(O)CC(O)(CC(=O)O)C(=O)O` it was 50 µM (active); in that of `Cc1c(C)c2c(c(C)c1O)CCC(C)(COc1ccc(CC3SC(=O)NC3=O)cc1)O2` (stereo not given), 27.5 µM (active).
Same read-out and setting: in the case of `CC(C)(O)c1ccc(CNC(=O)c2cccnc2Oc2ccc(F)cc2)cc1` it was 67.4 µM (active).
On the same count and under the same terms, in the case of `Cc1cc(Cc2ccc(N)c(C)c2)ccc1N` it was 50 µM (active).
As for `c1ccc2occc2c1`, the outcome was inactive.
